Screens from PubChem.
Shown are actives, neighbours in structure and some others; about 3.1% of the full set was active somewhere.
PAX8 reporter = inhibitors of PAX8-driven TPO luciferase reporter, primary screen, RMG-I cells, single concentration. SteadyGlo, 24 h. inhibition, % at 12.6 µM. 1.2% of 360,000 active;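 active = mean replicate inhibition at least 60% with every replicate also reaching 60%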;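 note: luciferase light reporting Pax8 driven TPO promoter activity; plate controls were median of neutral control wells for no effect and mitoxantrone controls for full effect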
HIV Env fusion = inhibitors of HIV-1 Env-driven cell-cell fusion, primary screen, HeLa-JRFL effector, CEM21 target cells, luciferase; inhibition, % at 12.3 µM; 1.1% of 360,000 active;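 active = mean replicate inhibition score of at least 50 and every replicate individually at or above 50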;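 note: 0% = plate neutral controls and 100% = maraviroc near 300 nM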
EWS-Fli block = EWS/Fli-driven NR0B1 reporter inhibitors, primary screen, A673 cells, NR0B1 luciferase, luminescence, MLPCN library; 0.67% of 350,000 active; viability-normalised; inhibition, % at 12.6 µM;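 active = mean inhibition of at least 50% after viability correction, with every replicate also passing that limit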;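 note: firefly luciferase signal divided by Alamar Blue viability fluorescence both relative to DMSO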
INS-1E GSIS act = GLuc luminescence reporter in INS-1E cells, primary screen for activators of glucose-dependent secretion of insulin; activation, % at 16.6 µM; INS-1E GLuc reporter insulin secretion, 2-3 h; 0.61% of 370,000 active;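 active = lowest replicate activation of at least 40%, so every replicate reaches that level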;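 note: 0% = median of neutral control wells and 100% = median of IBMX positive control wells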
C2C12 statin = suppressors of statin myotoxicity in C2C12 myotubes, primary screen, cell-based, single point, plate reader; rescue of ATP level, % at 7.49 µM; C2C12 myotubes + simvastatin, ATP luminescence, 48 h; scaled: DMSO 0, geranylgeraniol control 100; AID 602340, 2012; 0.78% of 330,000 active;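 active = mean ATP rescue above about 67%, or every replicate alone reaching that limit, limit read from the data, passing the limit was not always enough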;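 note: myotubes were challenged with 10 µM simvastatin during compound exposure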
miR-122 sensor = miR-122 Renilla sensor signal increase in Huh7, primary screen, miR-122 inhibitor project, cell-based, single point, plate reader. Huh7 miR-122 Renilla luciferase sensor, 48 h; neutral wells = 0, positive control = 100. activation (reporter increase), % at 12.5 µM. 0.3% of 340,000 active. AID 602342, 2012;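 active = mean replicate activation score at least 90 and every replicate individually at or above 90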;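 note: higher luciferase means less miR-122 activity so hits act as miR-122 inhibitors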
The depositor's hits bear a star; · = no result given; [ ] = dose if it differs, or a comment.

SMILES	PAX8 reporter	HIV Env fusion	EWS-Fli block	INS-1E GSIS act	C2C12 statin	miR-122 sensor
CC(C)C[C@@]12C(=O)N(c3cccc(F)c3)C(=O)N1[C@H](c1ccc(Br)cc1)[C@@H]1C(=O)N(C(C)(C)C)C(=O)[C@@H]12	-28	69*	-12	-34	-1	0
C[C@H](CO)N1C[C@H](C)[C@@H](CN(C)C(=O)Nc2cccc3ccccc23)Oc2c(NC(=O)c3ccc(-c4nccs4)cc3)cccc2C1=O	13	2[16.7 µM]	18	-12	40	-11[16.7 µM]
CN(CC(=O)Nc1ccc(F)cc1)C(=O)c1cccc(S(=O)(=O)N2CCN(c3ccc(F)cc3)CC2)c1	22	55*	29	-27	23	-14
C[C@H]1CN([C@@H](C)CO)C(=O)c2cc(/C=C/c3ccccc3)cnc2O[C@H]1CN(C)S(=O)(=O)c1ccccc1	·	8[16.7 µM]	6	-30	-7	-14[16.7 µM]
C[C@@H]1CN([C@H](C)CO)S(=O)(=O)c2ccc(C#CC3(O)CCCC3)cc2O[C@H]1CN(C)C(=O)c1cccnc1	-3	·	-1	33	-12	4[16.7 µM]
Cc1ccc(C)c(S(=O)(=O)NCc2ccc(C(=O)N3CCCCC3C)cc2)c1 (configuration not stated)	·	-10	·	-17	114*	-5
CN1CCN(c2ccc(NC(=S)NC(=O)c3cccc4c(Br)cccc34)cc2)CC1	-14	9	-10	3	126*	6
CCOC(=O)Cc1csc(/N=C/c2c(O)n(-c3ccc(C)c(C)c3)c(=O)c3ccccc23)n1	4	38	·	42*	·	·
C[C@@H]1CCCCO[C@@H](CN(C)Cc2ccc(C(F)(F)F)cc2)[C@@H](C)CN([C@H](C)CO)C(=O)c2cc(NS(=O)(=O)c3ccc(F)cc3)ccc2O1	-2	2[16.7 µM]	-14	3	·	-6[16.7 µM]
COCCNC(=O)C[C@H]1C[C@@H]2c3cc(NC(=O)C4CCC4)ccc3O[C@@H]2[C@H](CO)O1	-19	2[16.7 µM]	-4	4	-6	43[16.7 µM]
O=C(CCN1CCc2ccccc21)c1ccc2c(c1)OCCO2	·	·	·	·	115*	-6
CN1C(=O)c2cc(NC(=O)c3ccno3)ccc2OC[C@H]2O[C@@H](CC(=O)NCC3CC3)CC[C@@H]21	-3	-22[16.7 µM]	-6	-7	25	-33[16.7 µM]
CC[n+]1ccc(/C=C/c2ccc(N(C)C)cc2)c2ccccc21	95*	23	58*	-72	·	·
C[C@H]1CN([C@@H](C)CO)C(=O)c2cccc(NC(=O)c3ccncc3)c2O[C@H]1CN(C)C(=O)NC1CCCCC1	-1	-3[16.7 µM]	-13	8	-1	-11[16.7 µM]
COc1ccc2cc1Oc1ccc(cc1)C[C@H]1c3cc(c(OC)cc3CCN1C)Oc1c(OC)c(OC)cc3c1[C@H](C2)N(C)CC3	39	-42	57*	·	-143	0
CC(C)C[C@@H](CN(N=O)[C@@H](Cc1ccccc1)CN(C)N=O)N(CCc1ccccc1)N=O	-11	22	9	3	-9	-1
CN(C)CCOc1ccc(/C(=C(/CCCl)c2ccccc2)c2ccccc2)cc1	-2	·	23	104*	1	-4
CC(=O)N(c1ccccc1C)C1CCCC1	4	·	-4	8	-3	-5
COCCn1c(C)cc(C(=O)COC(=O)c2cncc(Br)c2)c1C	-146	26	-12	-12	98*	-5
COc1ccccc1S(=O)(=O)N[C@H]1CC[C@@H](CCNC(=O)C2CCOCC2)O[C@@H]1CO	·	·	·	7	9	·
Cc1ccc(-n2ncc3c(N4CCCC(C)C4)ncnc32)c(C)c1 (configuration not stated)	-189	-29	-75	-17	-18	-2
O=C(N=C1SC2CS(=O)(=O)CC2N1c1ccc(F)cc1F)C1CC1 (configuration not stated)	3	9	·	-5	-8	-7
CCCCCn1c(CCC(=O)Oc2ccccc2OC)nc2c1c(=O)[nH]c(=O)n2CCCC	·	·	·	·	129*	-1
CCN1C[C@@H]2[C@@H]3C(=O)N(Cc4ccccc4)C(=O)[C@@H]3[C@](CC)(C1=O)N2C(=O)c1ccc(C(C)(C)C)cc1	5	68*	2	-17	-2	-5
C[C@H](CO)N1C[C@H](C)[C@@H](CN(C)S(=O)(=O)c2cn(C)cn2)Oc2ccc(NC(=O)Nc3ccc(C(F)(F)F)cc3)cc2CC1=O	4	24[16.7 µM]	45	-6	29	7[16.7 µM]
C[C@H]1CN([C@@H](C)CO)C(=O)c2cc(NC(=O)Cc3ccccc3)ccc2O[C@@H]1CN(C)S(=O)(=O)c1cccs1	·	·	-6	-3	98*	0[16.7 µM]
CC(C)(C)C(=O)/C(=C/c1ccc(Cl)cc1)n1cncn1	86*	-75	49	-17	5	12
C[C@@H]1CN([C@H](C)CO)C(=O)c2cc(C#Cc3ccncc3)cnc2O[C@@H]1CN(C)S(=O)(=O)c1ccccc1F	·	60*[16.7 µM]	-5	10	-19	-7[16.7 µM]
O=C(C[C@@H]1CC[C@@H](NC(=O)c2ccncc2)[C@@H](CO)O1)NCC1CC1	·	4[16.7 µM]	2	9	-6	·
C[C@@H]1CN([C@@H](C)CO)S(=O)(=O)c2ccc(C#Cc3ccccc3F)cc2O[C@@H]1CN(C)CC1CCOCC1	19	33[16.7 µM]	20	-4	-8	·
